Screening results deposited in PubChem by National Center for Advancing Translational Sciences (NCATS).
KB-V1 cytotox – kills drug-selected multidrug resistant KB-V1 cells | KB-V1 MDR cells viability, CellTiter-Glo, 72 h | Potency, µM (series often up to 46.1 µM), actives largely listed as cytotoxic | 3.4% of 400,000 active | AID 1347076; further: on the % scale 0 is the no-effect control and ±100 the full control effect; nearly all actives have a fitted effect of over 60% in size
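Luminescent ATP read-out (CellTiter-Glo, 10 min) measures survival of drug-selected KB-V1 MDR cells after 72 h, 37 degrees C compound exposure. Medium: phenol-red-free DMEM, 10% FBS. Values from fitted concentration-response curves.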
RORg inh – ROR gamma (mouse) transcription inhibition. P51450. Drosophila S2 Gal4-RORgamma UAS-luciferase reporter, 20 h. Potency, µM (series often up to 53.6 µM), without a hit: at the top dose activity change, negative = inhibition, usual class: inhibitors. 5.4% of 310,000 active. AID 2551; further: on the % scale 0 is the no-effect control and ±100 the full control effect; nearly all actives have a fitted effect of over 60% in size
Target sequence (P51450 whole entry, looked up, the tested form may be a part): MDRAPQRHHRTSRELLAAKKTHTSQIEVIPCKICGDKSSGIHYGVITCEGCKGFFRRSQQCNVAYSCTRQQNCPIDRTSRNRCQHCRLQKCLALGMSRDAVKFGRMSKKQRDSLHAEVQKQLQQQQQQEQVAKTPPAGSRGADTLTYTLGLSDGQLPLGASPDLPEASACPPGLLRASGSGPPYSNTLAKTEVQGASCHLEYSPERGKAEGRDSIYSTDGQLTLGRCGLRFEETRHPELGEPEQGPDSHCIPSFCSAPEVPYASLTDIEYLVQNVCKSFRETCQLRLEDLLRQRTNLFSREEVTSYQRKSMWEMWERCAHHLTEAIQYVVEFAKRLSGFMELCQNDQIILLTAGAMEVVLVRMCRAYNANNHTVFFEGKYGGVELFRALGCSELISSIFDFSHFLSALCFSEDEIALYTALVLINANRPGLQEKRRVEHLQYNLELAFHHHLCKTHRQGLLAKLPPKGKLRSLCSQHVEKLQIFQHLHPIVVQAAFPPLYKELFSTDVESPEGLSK
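Drosophila Schneider cells stably carrying a metallothionein-driven Gal4 DBD–ROR gamma fusion and a UAS-Photinus luciferase reporter were exposed to compound for 1 hr, then induced with copper sulfate (700 uM final) for 20 hr at ambient temperature before luminescence reading.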
KB-3-1 tox – kills parental KB-3-1 adenocarcinoma cells; 1.4% of 400,000 active; Potency, µM (highest dose often 46.1 µM), usual class: cytotoxic; KB-3-1 viability, CellTiter-Glo ATP luminescence, 72 h; further: on the % scale 0 is the no-effect control and ±100 the full control effect; nearly all actives have a fitted effect of over 60% in size
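Parental KB-3-1 viability, qHTS format: 72 h compound exposure, 37 °C; CellTiter-Glo; media-only wells and DMSO plates as controls; concentration-effect fits on corrected data.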
SW480 rerep – inducers of DNA re-replication in SW480 colon cancer cells. SW480 DNA re-replication, Hoechst DNA content imaging, 48 h. Potency, µM (highest dose often 46.1 µM), inactives show at the highest dose re-replication activation, most hits filed as activators. 1.8% of 340,000 active. AID 624297; further: % of control where 0% means no effect; nearly all actives have a fitted effect of over 55% in size
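SW480 cells exposed to compounds for 48 hr at 37 C, 5% CO2, then Hoechst-stained 40 min. Nuclear DNA content imaged by fluorescence scanning (405 nm excitation, 500-530 nm emission); re-replication scored as increased high-intensity nuclei.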
MCF10A rerep – DNA re-replication induction in MCF 10a cells; Potency, µM (highest dose often 46.1 µM), inactives show at the highest dose activity, positive = re-replication, usual class: activators; 2.9% of 350,000 active; MCF 10A DNA re-replication, Hoechst nuclear intensity, 48 h; further: % of control where 0% means no effect; nearly all actives have a fitted effect of over 50% in size
VP16 counter – counter-screen for ROR gamma inhibitors: Gal4-VP16 reporter; AID 2546; 3.5% of 310,000 active; Drosophila S2 Gal4-VP16 UAS-luciferase, luminescence, 20 h; Potency, µM (series often up to 53.6 µM), without a hit: at the top dose activity, negative = inhibition, hits mostly inhibitors;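 further: Gal4-VP16 expression switched on by copper sulfate through the metallothionein promoter; on the % scale 0 is the no-effect control and ±100 the full control effect; nearly all actives have a fitted effect of over 50% in size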
* hit, by the source's call; i = inactive; ? = inconclusive; . = no result shown; [ ] = remark or other dose. In the library only some 10% were active in any assay of this set; here they are far more common. The call rests on the fitted dose curve; in most records, active means well fitted curve in the direction sought with a large enough effect; inconclusive means small, poorly fitted or top-dose-only effect, or another doubt; inactive means no such curve, though single readings can be large; an effect the other way counts as inactive or inconclusive. Potency means the concentration at half of the fitted maximal effect.

SMILES	KB-V1 cytotox	RORg inh	KB-3-1 tox	SW480 rerep	MCF10A rerep	VP16 counter
Cc1ccc2c(=O)cc(C(=O)Nc3sc4c(c3C(=O)NCc3cccnc3)CCCC4)oc2c1C	i	.	i	.	.	.
Cc1ccc(/C=C2\C(=N)N3N=C(CC(=O)N4CCOCC4)SC3=NC2=O)o1	i	-12.9%	i	36.8%	12.4%	-3.1%
Cc1nc(COC(=O)c2cc(O)c3ccccc3c2O)cs1	i	?	i	7.31µM*	?	-13.2%
CCCCCc1ccc(OCCCC[n+]2ccc(C)cc2)c(CCCCC)c1	i	2µM*	5.8µM*	20.7%	27.8%	2.82µM*
C=CCNC(=S)Nc1ccccc1	i	-125.7%	i	-5.9%	-0.6%	?
COc1ccc(-c2sc3ccccc3c2-c2ccc(O)cc2)cc1	i	.	?	6.4%	?	.
Cc1ccc(O)c(C=Nc2ccc3[nH]ncc3c2)c1	i	-7.3%	i	-8.3%	0.2%	?
O=C(N[C@H]1c2ccccc2C[C@H]1O)[C@H]1O[C@@H](n2ccc(=O)[nH]c2=O)[C@H](O)[C@@H]1O	i	.	i	.	.	.
CCCCOc1ccc(Cn2c(=O)oc3ccc(C)cc32)cc1	i	.	i	.	.	.
O=C(NCc1ccco1)C1CC(c2ccc(Cl)c(Cl)c2)=NO1 (stereo not given)	i	4.8%	i	-4.5%	?	4.3%
Cc1ccc(S(=O)(=O)N2CCN(C(C)C(=O)Nc3ccccc3-c3ccccc3)CC2)cc1 (stereo not given)	3.66µM*	14.3%	i	-30.5%	4.3%	-2.6%
CC(=O)c1sc2c(c1OC(=O)c1ccccc1)c(=O)n(-c1ccccc1)c(=S)n2-c1ccccc1	9.2µM*	.	8.2µM*	-4.2%	?	.
COc1ccc(C(=O)NC2CCCc3c2cnn3-c2ccccc2F)cc1OC (stereo not given)	?	?	?	?	11.0%	2.51µM*
Cc1ccc(CCNC(=O)C(C)n2nc(C)c3c(C)n(-c4ccccc4)nc3c2=O)cc1 (stereo not given)	i	?	i	0.1%	0.0%	-9.0%
O=c1c(-c2cccc(F)c2)nc2cncnc2n1-c1ccccc1	.	2.2%	.	.	.	-2.9%
CCN(CC)C(=S)NC(=O)c1ccc(F)cc1	i	0.794µM*	i	-74.1%	-1.0%	2.82µM*
Fc1ccc2c(c1)-c1c(cnc3cc(-c4ccc(Cl)cc4)nn13)CO2	i	.	i	.	.	.
CC[C@@]1(c2ccccc2)NC(=O)NC1=O	.	-7.6%	.	.	.	1.7%
CCc1ccccc1N(C)C(=O)CCc1nc(-c2ccc(C)cc2)no1	18.4µM*	?	i	0.7%	1.4%	?
CN1CCc2c(sc(NC(=O)c3ccco3)c2C(N)=O)C1	i	-1.6%	i	-4.9%	-1.0%	-11.1%
Cn1c(SCC(=O)Nc2ncc(C(F)(F)F)cc2Cl)nnc1-c1ccc(Cl)cc1	i	10µM*	i	-61.0%	-77.0%	11.2µM*
OCC1OC(n2cnc3c(NCc4ccccc4O)ncnc32)C(O)C1O (stereo not given)	10.3µM*	.	?	2.31µM*	?	.
N#Cc1cc2c(=O)n3ccccc3nc2n(Cc2cccnc2)c1=O	i	.	i	2.31µM*	11.6µM*	.
Cc1ccc(C)c(S(=O)(=O)N2CCN(C(=O)c3cccn3C)CC2)c1	i	.	i	-1.6%	-1.3%	.
COc1ccccc1-c1nc(S(=O)(=O)c2ccc(Cl)cc2)c(N(C)C)o1	i	19.2%	i	-14.8%	?	6.8%
SMILES	KB-V1 cytotox	RORg inh	KB-3-1 tox	SW480 rerep	MCF10A rerep	VP16 counter
NC(=S)N/N=C/c1c(O)ccc2ccccc12	?	1.12µM*	1.64µM*	?	?	3.98µM*
O=c1c2sccc2[nH]c(=S)n1Cc1ccccc1	i	1.78µM*	i	-2.1%	14.4%	2.82µM*
O=C1C(Cc2ccc(Br)cc2)SC(=Nc2ccccc2)N1c1ccccc1 (stereo not given)	20.6µM*	?	?	?	?	-9.2%
O=c1c(NCc2ccccc2Cl)nccn1-c1ccccc1	i	.	i	.	.	.
CCc1cc(C(=O)N2CCCC(C(=O)c3cccc4ccccc34)C2)n(C)n1 (stereo not given)	5.17µM*	?	20.6µM*	-1.5%	18.5%	?
c1ccc(-c2cc(-c3ccc(N4CCOCC4)cc3)nc3ccccc23)cc1	i	-4.6%[10 µM]	i	15.8%	?	-13.2%
COc1cc(N=Nc2ccc(Br)cc2)cc(C=O)c1O	14.6µM*	.	?	.	.	.
Cc1csc(NC(=O)/C=C/c2ccc3c(c2)OCO3)n1	?	-24.1%	?	0.6%	18.4µM*	?
Cc1cc(S(=O)(=O)N2CCC(NC(=O)C34CC5CC(CC(C5)C3)C4)CC2)ccc1-n1cnnn1	9.2µM*	32.3%	i	2.0%	-1.3%	-3.6%
Cc1ccccc1OCC(=O)Nc1ccncc1	i	?	i	-6.6%	11.5%	11.2µM*
CCOC(=O)N1CCN(CC(=O)Nc2c(C(=O)OC)[nH]c3ccccc23)CC1	?	25.3%	i	-3.9%	5.8µM*	-8.9%
Cn1c(=O)c(CCc2ccccc2)nc2cnc(OCc3ccccc3)nc21	.	-0.5%	.	.	.	10.3%
Cc1ccc(CN2CCC(C(=O)c3ccc(F)cc3)CC2)cc1	i	.	i	.	.	.
CCOC(=O)c1c(C)[nH]c(N=Nc2ccccc2C)c1C	i	3.98µM*	i	-3.9%	-6.3%	?
O=C(O)Cc1ccc(NC(=S)NCc2ccco2)cc1	i	1.8%	i	-1.7%	7.8%	-16.7%
CC(C)Sc1nc2c(c(=O)[nH]c(=O)n2C)n1Cc1ccc(Cl)cc1	i	-21.5%	i	-1.8%	4.7%	3.5%
O=C(CN1C(=O)c2ccccc2S1(=O)=O)Nc1cc(S(=O)(=O)N2CCOCC2)ccc1N1CCOCC1	i	.	?	.	.	.
O=C(Nc1ccccc1C(=O)N/N=C/c1ccncc1)c1ccccc1	i	8.91µM*	?	8.7%	-3.8%	?
